Out of some 5,500 compounds screened, about 2,000 (36%) were called active. Not shown: some 18% with an inconclusive outcome. Cut-off read from the data, not from the text of the source: active = normalized growth mostly below about 0.91 (no sharp cut-off); inconclusive = no clear call, values can overlap the other calls; inactive = mostly above about 0.92. The list shows a part of the results.
Experiment: chemical genetic growth profiling, strain panel (AID 1159580);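 note: tested at 20 µM; growth read once vehicle control cultures reached saturation at 30 °C; 1 = growth at the plate median or of vehicle wells; lower values mean less growth of the strain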
Details: S. cerevisiae deletion strains, growth OD
[1] = locus YJL095W, strain BCK1, active compounds read low

Measured: normalized growth

NC(=O)CC[C@H](N)C(=O)O
inactive: locus YHR030C, strain SLT2, active compounds read low 0.98 | locus YHR079C, strain IRE1, active compounds read low 0.977 | [1] 0.965 | locus YJR066W, strain TOR1, active compounds read low 0.941 | locus YLR113W, strain HOG1, active compounds read low 0.976 | locus YNL183C, strain NPR1, active compounds read low 0.954 | locus YOR231W, strain MKK1, active compounds read low 0.98 | locus YPL256C, strain CLN2, active compounds read low 0.972

O=c1oc2ccccc2cc1O
inactive: locus YAL021C, strain ccr4, active compounds read low 0.986 | locus YAL026C, strain drs2, active compounds read low 0.975 | locus YAL030W, strain snc1, active compounds read low 0.993 | locus YBL061C, strain skt5, active compounds read low 0.993 | locus YBR009C, strain hhf1, active compounds read low 1 | locus YBR021W, strain FUR4, active compounds read low 1.03 | locus YBR023C, strain chs3, active compounds read low 0.993 | locus YBR171W, strain sec66, active compounds read low 0.977 | locus YBR229C, strain ROT2, active compounds read low 1.03 | locus YBR231C, strain swc5, active compounds read low 1.01 | locus YBR279W, strain paf1, active compounds read low 0.994 | locus YCL011C, strain gbp2, active compounds read low 1.01 | locus YCL016C, strain dcc1, active compounds read low 0.999 | locus YCL029C, strain bik1, active compounds read low 1.02 | locus YCL061C, strain MRC1, active compounds read low 0.991 | locus YCL069W, strain vba3, active compounds read low 0.968 | locus YCR088W, strain abp1, active compounds read low 0.986 | locus YDL005C, strain med2, active compounds read low 0.986 | locus YDL035C, strain GPR1, active compounds read low 1.06 | locus YDL040C, strain nat1, active compounds read low 0.994 | locus YDL074C, strain BRE1, active compounds read low 1.13 | locus YDL101C, strain DUN1, active compounds read low 1.01 | locus YDL134C, strain PPH21, active compounds read low 1.07 | locus YDL185W, strain tfp1, active compounds read low 0.998 | locus YDL192W, strain arf1, active compounds read low 1.03 | locus YDR001C, strain nth1, active compounds read low 0.984 | locus YDR069C, strain doa4, active compounds read low 0.991 | locus YDR101C, strain arx1, active compounds read low 0.991 | locus YDR137W, strain rgp1, active compounds read low 0.969 | locus YDR159W, strain sac3, active compounds read low 1.03 | locus YDR162C, strain NBP2, active compounds read low 1.04 | locus YDR195W, strain ref2 1.01 | locus YDR297W, strain sur2, active compounds read low 0.989 | locus YDR318W, strain mcm21, active compounds read low 0.995 | locus YDR334W, strain swr1, active compounds read low 0.96 | locus YDR335W, strain msn5, active compounds read low 1 | locus YDR388W, active compounds read low 0.992 | locus YDR392W, strain spt3, active compounds read low 0.983 | locus YDR502C, strain sam2, active compounds read low 0.986 | locus YEL003W, strain gim4, active compounds read low 0.993 | locus YEL037C, strain rad23, active compounds read low 0.979 | locus YEL061C, strain CIN8 (second series), active compounds read low 0.976 | locus YER015W, strain faa2, active compounds read low 1.01 | locus YER016W, strain bim1, active compounds read low 1 | locus YER110C, active compounds read low 0.974 | locus YER111C, strain swi4, active compounds read low 0.988 | locus YER155C, strain BEM2 (second series), active compounds read low 0.989 | locus YER155C, strain BEM2, active compounds read low 1.02 | locus YER167W, strain BCK2, active compounds read low 1.03 | locus YFR010W, strain ubp6, active compounds read low 0.963 | locus YGL078C, strain dbp3, active compounds read low 0.953 | locus YGL086W, strain mad1, active compounds read low 0.994 | locus YGL167C, strain pmr1, active compounds read low 0.99 | locus YGL173C, strain kem1, active compounds read low 0.996 | locus YGL227W, strain vid30, active compounds read low 0.995 | locus YGL240W, strain doc1, active compounds read low 0.984 | locus YGL248W, strain PDE1, active compounds read low 1.04 | locus YGL253W, strain hxk2, active compounds read low 0.994 | locus YGR135W, strain pre9, active compounds read low 0.969 | locus YGR252W, strain gcn5, active compounds read low 0.924 | locus YHR013C, strain ard1, active compounds read low 1.04 | locus YHR027C, strain rpn1, active compounds read low 0.986 | locus YHR079C, strain IRE1 (second series), active compounds read low 0.986 | locus YHR094C, strain hxt1, active compounds read low 0.989 | locus YHR129C, strain ARP1, active compounds read low 1.06 | locus YHR142W, strain chs7, active compounds read low 0.974 | locus YHR200W, strain rpn10, active compounds read low 0.983 | locus YIL066C, strain RNR3, active compounds read low 1.04 | locus YIL073C, strain SPO22, active compounds read low 1.08 | locus YIL125W, strain kgd1, active compounds read low 1 | locus YIR030C, strain dcg1, active compounds read low 1 | locus YJL092W, strain hpr5, active compounds read low 0.987 | locus YJL095W, strain BCK1 (second series), active compounds read low 0.982 | [1] 1.11 | locus YJL115W, strain asf1, active compounds read low 0.98 | locus YJL129C, strain trk1, active compounds read low 0.989 | locus YJL134W, strain LCB3, active compounds read low 1.02 | locus YJL154C, strain vps35, active compounds read low 0.987 | locus YJL164C, strain tpk1, active compounds read low 0.99 | locus YJL166W, strain qcr8, active compounds read low 0.992 | locus YJL168C, strain set2, active compounds read low 0.989 | locus YJL187C, strain SWE1 (second series), active compounds read low 1.03 | locus YJL187C, strain SWE1, active compounds read low 0.996 | locus YKL009W, strain mrt4, active compounds read low 0.937 | locus YKL068W, active compounds read low 0.978 | locus YKL085W, strain MDH1 (second series), active compounds read low 0.99 | locus YKL085W, strain MDH1, active compounds read low 0.99 | locus YKL160W, strain elf1, active compounds read low 1.01 | locus YKL190W, strain CNB1, active compounds read low 1.04 | locus YKR001C, strain vps1, active compounds read low 1.02 | locus YKR026C, strain gcn3, active compounds read low 0.988 | locus YKR091W, strain srl3, active compounds read low 0.994 | locus YLL001W, strain dnm1, active compounds read low 0.985 | locus YLL026W, active compounds read low 1 | locus YLL041C, strain sdh2, active compounds read low 1.01 | locus YLR027C, strain aat2, active compounds read low 1.01 | locus YLR039C, strain RIC1, active compounds read low 1.16 | locus YLR058C, strain SHM2, active compounds read low 1.04 | locus YLR102C, strain apc9, active compounds read low 1.01 | locus YLR221C, strain rsa3, active compounds read low 1 | locus YLR258W, strain gsy2, active compounds read low 0.987 | locus YLR262C, strain YPT6 (second series), active compounds read low 0.898 | locus YLR262C, strain YPT6, active compounds read low 1.07 | locus YLR268W, strain sec22, active compounds read low 0.997 | locus YLR320W, strain mms22, active compounds read low 1 | locus YLR342W, strain FKS1 (second series), active compounds read low 1.04 | locus YLR342W, strain FKS1, active compounds read low 0.985 | locus YLR357W, strain rsc2, active compounds read low 1 | locus YLR370C, strain arc18, active compounds read low 0.983 | locus YLR371W, strain rom2, active compounds read low 1.02 | locus YLR384C, strain iki3, active compounds read low 1 | locus YLR418C, strain cdc73, active compounds read low 1.11 | locus YML016C, strain PPZ1, active compounds read low 1.03 | locus YML032C, strain rad52, active compounds read low 0.995 | locus YML120C, strain ndi1, active compounds read low 0.981 | locus YML124C, strain tub3, active compounds read low 1.01 | locus YMR058W, strain fet3, active compounds read low 0.984 | locus YMR078C, strain ctf18, active compounds read low 0.985 | locus YMR125W, strain sto1, active compounds read low 0.972 | locus YMR129W, active compounds read low 1 | locus YMR205C, strain PFK2, active compounds read low 1.01 | locus YMR223W, strain ubp8, active compounds read low 1 | locus YMR231W, strain pep5, active compounds read low 0.977 | locus YMR307W, strain GAS1, active compounds read low 1.3 | locus YNL067W, strain RPL9B, active compounds read low 1.03 | locus YNL071W, strain lat1, active compounds read low 0.978 | locus YNL128W, strain TEP1, active compounds read low 1.03 | locus YNL209W, strain ssb2, active compounds read low 0.998 | locus YNL233W, strain BNI4, active compounds read low 1.08 | locus YNL248C, strain rpa49, active compounds read low 0.958 | locus YNL250W, strain rad50, active compounds read low 1.01 | locus YNL271C, strain bni1, active compounds read low 0.987 | locus YNL298W, strain CLA4, active compounds read low 0.993 | locus YNL307C, strain MCK1, active compounds read low 1 | locus YNL322C, strain KRE1 (second series), active compounds read low 0.989 | locus YNR049C, strain mso1, active compounds read low 0.998 | locus YNR052C, strain pop2, active compounds read low 0.948 | locus YOL012C, strain htz1 1.2 | locus YOL147C, strain pex11, active compounds read low 1 | locus YOR001W, strain rrp6, active compounds read low 0.985 | locus YOR061W, strain CKA2, active compounds read low 1.02 | locus YOR069W, strain VPS5, active compounds read low 1.02 | locus YOR070C, strain gyp1, active compounds read low 0.997 | locus YOR080W, strain dia2, active compounds read low 0.984 | locus YOR083W, strain WHI5, active compounds read low 0.986 | locus YOR106W, strain vam3, active compounds read low 0.946 | locus YOR136W, strain idh2, active compounds read low 0.985 | locus YOR144C, strain elg1, active compounds read low 0.996 | locus YOR184W, strain ser1, active compounds read low 0.98 | locus YOR265W, strain rbl2, active compounds read low 0.992 | locus YOR270C, strain vph1, active compounds read low 0.87 | locus YOR290C, strain snf2, active compounds read low 0.984 | locus YOR316C, strain cot1, active compounds read low 0.991 | locus YPL051W, strain arl3, active compounds read low 0.997 | locus YPL055C, strain LGE1, active compounds read low 1.13 | locus YPL078C, strain atp4, active compounds read low 0.966 | locus YPL106C, strain sse1, active compounds read low 0.988 | locus YPL240C, strain hsp82, active compounds read low 0.997 | locus YPL241C, strain CIN2, active compounds read low 1.04 | locus YPR119W, strain clb2, active compounds read low 1.01 | locus YPR141C, strain kar3, active compounds read low 1 | locus YPR163C, strain tif3, active compounds read low 1 | locus YPR167C, strain met16, active compounds read low 0.993 | strain wtn01, active compounds read low 0.984
